Laboratory results published in PubChem BioAssay AID2148 (The Scripps Research Institute Molecular Screening Center, 2009).
Among all 2,400 compounds or so, about 1,500 (62%) were called active. Rule as the data show it: active = inhibition above about 22%; inactive = the rest. So high a share suggests a set chosen from earlier hits. Not all results are given here.

Each compound was assayed against Melanin-concentrating hormone receptor 1 (Homo sapiens) (UniProt Q99705) (assay: antagonism of human MCHR1 receptor – cell-based, fluorescence, counter-screen for GPR7 antagonist project (AID 2148;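 also: 0% = vehicle with agonist and 100% = vehicle without agonist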)). Conditions: MCHR1-expressing cells, fluorescence antagonist assay; at 4.4 µM; hits give high values.
For `Cc1c(CCO)c(=O)n(-c2ccccc2)n1S(=O)(=O)c1ccc(F)cc1`, the inhibition was -12.3% (inactive).
`CC1(C)CC(CNCCC(c2ccc(F)cc2)c2ccco2)CCO1` (stereo not given) was tested, and the inhibition was 23.9% (active).
For `Cc1ccc(NC(=O)CN2C(=O)NC(C)(c3ccc(Cl)cc3)C2=O)c(Br)c1` (stereo not given), the inhibition was 6.97% (inactive).
With `Cc1ccccc1CN1C(=O)c2ccccc2Sc2ccc(C(=O)NCCCN3CCOCC3)cc21` the inhibition was 17% (inactive).
For `CS(=O)(=O)N(Cc1ccc(Cl)cc1)c1ccc(C(=O)NCCSCc2ccco2)cc1`, the inhibition was 22.2% (active).
For `CCN1CCN(c2ccc([N+](=O)[O-])cc2C(=O)c2ccc(Cl)cc2)CC1`, the inhibition was 41.1% (active).
In the case of `O=C(Nc1nc(-c2ccc3c(c2)OCO3)cs1)c1ccncc1`, the inhibition is reported as 67.8% (active).
`Cc1cc(Cl)ccc1OCCCC(=O)Nc1cccc(-n2cnnn2)c1` was tested, and the inhibition was 45.7% (active).
For `Oc1cccc(/C=N/Nc2ccc(Cl)nn2)c1O`, the inhibition was 28.3% (active).
In the case of `O=C(CCc1ccccc1)Nc1ccc(NC(=O)C2CC2)nc1`, the inhibition is reported as 4.99% (inactive).
With `O=C(COc1ccccc1)NCc1ccc2c(c1)OCO2` the inhibition was 1.89% (inactive).
`O=C(CN1C(=O)/C(=C/c2ccccc2F)Sc2ccccc21)NCc1cccnc1` was tested, and the inhibition was 63% (active).
In the case of `CCc1ccc2nc(N(CCCN(C)C)C(=O)c3ccc4c(c3)OCCO4)sc2c1`, the inhibition is reported as 31.3% (active).
With `CS(=O)(=O)Nc1cccc(C2=NN(S(=O)(=O)c3ccccc3)C(c3cccs3)C2)c1` (stereo not given) the inhibition was 25.9% (active).
In the case of `CC1CN(C(=O)CCC(=O)NCCCN2CCC(Cc3ccccc3)CC2)c2cc(Cl)ccc2O1` (stereo not given), the inhibition is reported as 49.6% (active).
With `CCOc1ccc(Cn2nnc(C(=O)NCc3ccccc3)c2N)cc1` the inhibition was 51.5% (active).
For `CCCCCCCCCCOC(=O)Cn1c(COc2cccc(OC)c2)[n+](C)c2ccccc21`, the inhibition was 81.7% (active).
In the case of `CCOc1ncccc1C(=O)NCCc1ccc(OC)cc1`, the inhibition is reported as 13.4% (inactive).
With `O=C(CCCN1CCc2[nH]c3ccc(F)cc3c2C1)c1ccc(F)cc1` the inhibition was 44.6% (active).
With `Cc1ccc(O)c(NC(=S)NC(=O)COc2ccc(Br)cc2)c1` the inhibition was 83.8% (active).
In the case of `CC(=O)N1CCCc2cc(S(=O)(=O)N3CCCC(C(=O)N4CCN(c5cccc(Cl)c5)CC4)C3)ccc21` (stereo not given), the inhibition is reported as 71.3% (active).
`CCOc1ccc(C(=O)NC(=S)Nc2ccc(N3CCOCC3)c(Cl)c2)cc1[N+](=O)[O-]` was tested, and the inhibition was 24.7% (active).
For `Cc1ccc(CNC(=O)C2CCN(S(=O)(=O)c3ccc4nc5c(c(C(=O)O)c4c3)CC(C)CC5)CC2)cc1` (stereo not given), the inhibition was 10.8% (inactive).
With `COc1ccccc1CNC(=O)COc1ccc(C)nc1[N+](=O)[O-]` the inhibition was -4% (inactive).
For `CN(C)CCCN(C(=O)c1ccc(S(=O)(=O)N2CCCc3ccccc32)cc1)c1nc2ccc(F)cc2s1`, the inhibition was 72.1% (active).
In the case of `CS(=O)(=O)N(CC(O)Cn1c2ccccc2c2ccccc21)c1cccc2ccccc12` (stereo not given), the inhibition is reported as 41.7% (active).
With `O=C(CC(=O)Nc1ccc(Cl)c(Cl)c1)N/N=C/c1ccc(O)cc1` the inhibition was 12.4% (inactive).
For `CC(C(=O)N1CCN(c2ccccc2F)CC1)c1ccc([N+](=O)[O-])cc1` (stereo not given), the inhibition was 27.9% (active).
In the case of `COc1ccc(NS(=O)(=O)c2ccc(NC(=S)NC(=O)CC(C)C)cc2)cc1`, the inhibition is reported as 58.1% (active).
With `Cc1ccc2nc(C)c3c(c2c1)N(c1ccccc1)CC3` the inhibition was 22.2% (active).
For `O=C(NCCCN1CCOCC1)c1ccc2c(c1)N(Cc1cccc(F)c1)C(=O)c1ccccc1S2`, the inhibition was 25.3% (active).
With `COc1ccc(OC)c(C(c2nnnn2C(C)(C)C)N2CCc3ccccc3C2)c1` (stereo not given) the inhibition was 47.3% (active).
For `COc1ccc(NC(=O)C2CCC(CNS(=O)(=O)c3csc(C(N)=O)c3)CC2)cc1OC` (stereo not given), the inhibition was 7.62% (inactive).
In the case of `CCCOc1ccccc1C1CC(=O)Nc2cc3c(cc21)OCO3` (stereo not given), the inhibition is reported as 51.8% (active).
For `S=C(NCCc1ccccc1)Nc1ccccc1`, the inhibition was 33.6% (active).
In the case of `Cc1ccc(S(=O)(=O)n2cnc3ccccc32)c(C)c1`, the inhibition is reported as -5.48% (inactive).
With `Cc1cc2c(cc1C)N(Cc1ccccc1)C1=NCCCN12` the inhibition was 9.03% (inactive).
With `CN(C)S(=O)(=O)N1CCC(Oc2cccc(C(=O)NCCCC3CCCC3)c2)CC1` the inhibition was 90.4% (active).
With `Cc1cc(OCc2ccc(C(=O)Nc3ccc(C(=O)O)cc3)o2)ccc1Cl` the inhibition was 22% (active).
With `CCN1/C(=C\c2ccc3ccccc3[n+]2CC)Sc2cc(C)ccc21` the inhibition was 42.9% (active).
`O=C(Nc1ccc2ccccc2c1)Nc1ccc2snnc2c1` was tested, and the inhibition was 61.5% (active).
With `COCCCNC(=S)N1CCN(c2nc(-c3cccc(OC)c3)cs2)CC1` the inhibition was 51.1% (active).
For `CN(C)CCCN(C(=O)c1ccc(S(=O)(=O)N2CCCCCC2)cc1)c1nc2ccc(Br)cc2s1`, the inhibition was 71.8% (active).
With `Cc1ccc(NC(=O)CN2CCC3(O)CCCCC3C2c2ccc3c(c2)OCO3)c(C)c1` (stereo not given) the inhibition was 24.9% (active).
`O=C(Nc1ccc2c(c1)OCO2)C1CC(c2c(F)cccc2Cl)=NO1` (stereo not given) was tested, and the inhibition was 2.22% (inactive).
With `CCN1CCN(c2c(Cl)cccc2NC(=O)c2ccc(Br)o2)CC1` the inhibition was 21% (inactive).
In the case of `COc1cc(NC(=O)CN2C(=O)NC(C)(c3ccc(OC(F)F)cc3)C2=O)cc(OC)c1OC` (stereo not given), the inhibition is reported as 28.4% (active).
In the case of `CCc1ccc(OCC2c3cc(OC)c(OC)cc3CCN2C(C)=O)cc1` (stereo not given), the inhibition is reported as 29.6% (active).
For `C=CCC1(CC=C)CCCN1C(=O)c1cc(COc2ccc(-n3cncn3)cc2)on1`, the inhibition was 55.2% (active).
In the case of `CCN(CC)Cc1c(C(=O)OC)nnn1-c1nonc1N`, the inhibition is reported as 5.07% (inactive).
With `COc1ccc(C)cc1NC(=O)NCCCCc1ccccc1` the inhibition was 22.6% (active).
`CN(c1cccc(NC(=O)Nc2ccc(Cl)cc2)c1)S(C)(=O)=O` was tested, and the inhibition was 67.3% (active).
For `COc1ccccc1N1CCN(c2ncnc3sc(C)c(-c4ccccc4)c23)CC1`, the inhibition was 56.4% (active).
In the case of `Clc1ccc(-c2cc(C3CCNCC3)[nH]n2)c(Cl)c1`, the inhibition is reported as 35.6% (active).
With `CCN(CC)CCOCCOc1ccc(Cl)c2ccccc12` the inhibition was 19.4% (inactive).
With `O=C(NCCNc1ccc([N+](=O)[O-])cc1Cl)c1ccccc1F` the inhibition was 35.2% (active).
In the case of `CCC(C(=O)Nc1ccc(C(C)C)cc1)c1ccccc1` (stereo not given), the inhibition is reported as 95.6% (active).
For `COCCN(Cc1cc2cc3c(cc2nc1Cl)OCO3)C(=O)c1cccc(C)c1`, the inhibition was 37.5% (active).
`CCc1ccc(N(C(=O)c2csnn2)C(C(=O)NC2CCCCC2)c2ccncc2)cc1` (stereo not given) was tested, and the inhibition was 17.6% (inactive).
`O=C(Nc1ccccc1F)c1ccc2c(c1)OCO2` was tested, and the inhibition was 2.37% (inactive).
